High-throughput results as filed in PubChem BioAssay.
Most compounds without a hit are left out; they make up all but 28% or so of the library.
CYP2C9 inhib: human CYP2C9 inhibition. inhibition, % at 5 µM. 96,000 compounds, 20% hits. CYP2C9 Supersomes, luciferin-H conversion, luminescence;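 active means blocking of liver enzyme CYP2C9 beyond about 50% at 5 µM, limit read from the data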
Target sequence (P11712 whole entry, looked up): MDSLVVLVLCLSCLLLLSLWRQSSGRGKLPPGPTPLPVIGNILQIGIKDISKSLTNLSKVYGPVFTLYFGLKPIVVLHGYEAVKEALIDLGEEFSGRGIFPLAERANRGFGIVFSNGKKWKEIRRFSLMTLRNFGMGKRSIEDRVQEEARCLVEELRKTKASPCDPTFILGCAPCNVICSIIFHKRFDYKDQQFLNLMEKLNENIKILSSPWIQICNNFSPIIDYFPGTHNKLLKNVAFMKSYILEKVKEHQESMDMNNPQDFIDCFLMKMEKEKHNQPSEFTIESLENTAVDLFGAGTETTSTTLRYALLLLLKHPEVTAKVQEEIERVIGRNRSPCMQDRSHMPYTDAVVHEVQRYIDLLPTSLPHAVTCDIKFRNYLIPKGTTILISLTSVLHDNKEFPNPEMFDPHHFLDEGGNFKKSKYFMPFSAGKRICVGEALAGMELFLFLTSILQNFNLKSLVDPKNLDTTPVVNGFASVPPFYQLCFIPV
CYP2C19 inhib: human CYP2C19 inhibition; P33261; CYP2C19 Supersomes, luciferin-H EGE luminescence, 30 min; inhibition, % at 5 µM; 96,000 compounds, 21% hits; AID 778;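 active means CYP2C19 inhibition above a set limit at 5 µM in the primary screen, cut at about 50% in these data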
D1 mod: allosteric modulators of human D1 dopamine receptor; 58,000 compounds, 5.9% hits; P21728; HEK293 D1, CRE-luciferase, dopamine EC30 potentiation; actives deviate in either direction; B-score at 10 µM; AID 641;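 active means luminescence count or its row- and column-corrected plate score outside the 99.7% band of the plate's sample wells, on either side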
CYP2C19 act: activators of human cytochrome P450 2C19; recombinant CYP2C19, luciferin-H EGE luminescence; active compounds read high; 0 = fully inhibited enzyme, 1 = untreated enzyme; AID 1025; P33261; activation factor at 5 µM; 96,000 tested, under 10 active;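 active means activation factor of at least 2 at 5 µM in the primary screen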
DAT uptake mod: changed human dopamine transporter uptake under cocaine IC80; AID 449768; 110,000 compounds, 1.3% hits; Q01959; B-score at 10 µM; LLC-PK1 hDAT cells, [14C]-dopamine uptake with cocaine IC80; actives deviate in either direction;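 active means Z score or B-score, a plate-position-corrected score, falls beyond the plate's 99.7% confidence bounds, in either direction; inactive means both scores lie inside the 99.7% bounds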
CYP2C9 activ: CYP2C9 (human) activation | recombinant CYP2C9, luciferin-H conversion, luminescence; active compounds read high; factor 1 = untreated enzyme, 0 = blocked | 96,000 compounds, 1.4% hits | AID 1024 | activation factor at 5 µM;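 active means activation factor of 2 or more for CYP2C9 at a 5 µM dose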
Numbers stand for hits; . = inactive; / = no result given.

SMILES	CYP2C9 inhib	CYP2C19 inhib	D1 mod	CYP2C19 act	DAT uptake mod	CYP2C9 activ
COc1ccc(N2CCN(CC(=O)N3CCC(C)CC3)CC2)cc1	.	.	.	.	.	.
CC(Cc1c[nH]c2ccccc12)NC(=O)C1CCCNC1=O (stereo unspecified)	.	.	.	.	.	.
Cc1ccc(-c2nnc3ccc(SCC(=O)N4CCCCC4)nn23)cc1	/	/	.	/	/	/
CCCCOC(=O)C1C2C=C[C@]3(CN(CCCOC)C(=O)[C@H]13)O2 (stereo partly specified)	.	.	.	.	.	.
c1ccc(-c2nnc(Cn3c4ccccc4c4nc5ccccc5nc43)o2)cc1	/	/	.	/	/	/
CN(c1ccc(OCC(=O)Nc2ccc3[nH]c(=O)[nH]c3c2)cc1)S(=O)(=O)c1ccc(Cl)cc1	62	.	/	.	.	.
O=C(N/N=C/c1ccc(Br)o1)/C(=C/c1ccc([N+](=O)[O-])cc1)NC(=O)c1ccccc1	.	52	/	.	.	.
O=C(COC(=O)Cc1ccc(S(=O)(=O)N2CCOCC2)s1)NCc1ccccc1	.	.	.	.	.	.
FC(F)(F)c1ccc(Oc2ccc3c(C(F)(F)F)cc(C(F)(F)F)nc3n2)cc1	.	.	/	.	.	.
CCOC(=O)NCCc1c(C)nc2c(c(C)nn2C(C)(C)C)c1C	.	.	.	.	.	.
CCc1ccc2[nH]c(=O)c(CN(CCCN3CCOCC3)C(=O)Nc3ccccc3)cc2c1	.	56	.	.	.	.
C=CCCN(C(CC(C)C)C(=O)OC)S(=O)(=O)c1cc(Br)ccc1Br (stereo unspecified)	/	/	/	/	.	/
CC1(C)Cc2ccccc2-c2nc3ccccc3c(=O)n21	.	.	.	.	.	.
COC(=O)CC/C(C)=N\Nc1ccc([N+](=O)[O-])cc1[N+](=O)[O-]	.	.	/	.	.	.
COc1ccc(N2C(=O)CSC23C(=O)Nc2ccccc23)cc1OC (stereo unspecified)	.	.	.	.	.	.
CCCS(=O)(=O)NCCc1cc2ccc(C)cc2[nH]c1=O	/	/	.	/	.	/
CC(C)Oc1cccc(C(=O)O)c1	.	.	.	.	.	.
COc1cccc(C(=O)NCC(=O)N2CCC(C)CC2)c1	.	.	/	.	.	.
Nc1nc(SCc2nc3scc(-c4ccccc4)c3c(=O)[nH]2)n[nH]1	50.0	.	/	.	.	.
COC1(OC)N=C(N)C2(C#N)C(c3ccccc3)NC(C)=CC12C#N (stereo unspecified)	.	.	/	.	.	.
CC(C)(C)c1[nH]nc2c1C(c1ccoc1)C(C#N)=C(N)O2 (stereo unspecified)	.	.	/	.	.	.
CCCCCCC/C(C)=N/NC(=O)CC(=O)NCCc1ccccc1	65	.	/	.	.	.
N#Cc1cnn(CC2CCCCC2)c1N	.	.	.	.	.	.
O=C(Nc1ccc(Cl)cc1)N(Cc1nnc2n1CCCCC2)c1ccccc1	.	.	/	.	.	.
COc1ccc(C2=Nn3c(nnc3-c3ccco3)SC2)cc1	63.6	56.3	/	.	.	.
SMILES	CYP2C9 inhib	CYP2C19 inhib	D1 mod	CYP2C19 act	DAT uptake mod	CYP2C9 activ
O=C(CSc1nc(N2CCCCC2)nc(N2CCCCC2)n1)N1CCN(c2ccccc2)CC1	83	77	.	.	.	.
CCN(CC)c1ccc(NC(=O)COc2ccc(C)cc2)cc1	.	66	.	.	.	.
O=C(NCc1cccnc1)C(=O)NCC1OCCN1S(=O)(=O)c1ccc(Cl)cc1 (stereo unspecified)	/	/	/	/	.	/
COc1ccc(S(=O)(=O)Cc2ccc(C(=O)N3CCN(c4ccccc4)CC3)o2)cc1	65.7	.	.	.	.	.
COC(=O)Nc1c(C(=O)OC)cc(OC)c(OC)c1OC	.	.	.	.	.	.
COc1ccc(OC)c(NS(=O)(=O)Cc2ccccc2)c1	.	94	/	.	/	.
Cn1c(NCCCN2CCOCC2)nc2c1c(=O)n(Cc1ccc(Cl)c(Cl)c1)c(=O)n2C	.	.	.	.	.	.
O=C(Nc1nccs1)[C@@H]1CC=C[C@@H]2CCN(Cc3ccccc3)C(=O)[C@@H]21	/	/	/	/	.	/
COc1ccc(CNC(=O)c2cccc(-c3ccc(C)c4ccccc34)n2)cc1	/	/	/	/	.	/
Cc1ccccc1C(=O)NC1CC(C)(C)NC(C)(C)C1	/	/	.	/	.	/
CC(C)(C)OC(=O)N1CCC[C@H]1c1nnc(SCc2ccccc2F)o1	60	61	.	.	.	.
CC(c1nnc(Sc2nnnn2-c2ccccc2)n1-c1ccc(F)cc1)N(C)C (stereo unspecified)	.	.	.	.	.	.
CCOc1ccc(N(CC(=O)NC(C)CC)S(C)(=O)=O)cc1 (stereo unspecified)	.	65	/	.	.	.
CCOC(=O)C1C(=O)CC(C)(O)C(C(=O)OCC)C1c1cccc(OC(F)(F)C(F)F)c1 (stereo unspecified)	90	86	.	.	.	.
COC(=O)[C@@H](NC(=O)N1CCN(c2cccc(C(F)(F)F)c2)CC1)C(C)C	.	53	.	.	.	.
CCOC(=O)C(CC)Sc1nnc2c3cc(C)ccc3n(C)c2n1 (stereo unspecified)	.	.	/	.	/	.
COc1ccc2cc(CN(CCCN3CCOCC3)Cc3nnnn3C3CCCC3)c(=O)[nH]c2c1	.	.	.	.	.	.
CCOC(=O)c1ccc(NC(=O)N(CC)CC)cc1	.	.	.	.	.	.
Cc1ccc(OCC(=O)Nc2ccc(N(C)C)cc2)cc1	.	87	.	.	.	.
O=C(NCCc1ccc(Cl)cc1)C1CCN(S(=O)(=O)N2CCCCC2)CC1	51	.	.	.	.	.
Cc1ccc(C)c(SCc2noc(C(=O)NC(C)C)c2C(=O)O)c1	71.8	.	/	.	.	.
CCOC(=O)C1=C(C)Nc2ncnn2C1c1cccnc1 (stereo unspecified)	.	.	/	.	.	.
C=CCn1c(SCc2nc3ccccc3c(=O)[nH]2)nc2ccccc2c1=O	83	.	/	.	.	.
COc1ccc2ccccc2c1C1CC(=O)N2CN(C3CCCCC3)CSC2=C1C#N (stereo unspecified)	90	55	.	.	.	.
Cc1nc2sc(C(c3cccs3)N3CCC(C(N)=O)CC3)c(O)n2n1 (stereo unspecified)	.	.	.	.	.	.
SMILES	CYP2C9 inhib	CYP2C19 inhib	D1 mod	CYP2C19 act	DAT uptake mod	CYP2C9 activ
O=C(c1sc2ccccc2c1Cl)N(Cc1ccccc1Cl)C1CCS(=O)(=O)C1 (stereo unspecified)	85	.	/	.	.	.
COc1ccc(OC)c2sc(NC(=O)c3ccc(Br)s3)nc12	.	.	.	.	.	.
Cc1ccc(Nc2nc(N)nc(CN3CCN(Cc4ccc5c(c4)OCO5)CC3)n2)cc1	.	52	.	.	.	.
COc1ccc(N(CC(=O)O)S(=O)(=O)c2cccnc2)cc1	.	.	.	.	.	.
Cn1c(=O)[nH]c(=O)c2c1nc(N1CCOCC1)n2CCSc1nc2ccccc2[nH]1	.	.	/	.	.	.
C=CCn1c(Cc2ccc(OC)cc2)nnc1SCc1nc2ccccc2c(=O)[nH]1	.	.	.	.	.	.
